According to PubChem BioAssay (NCI):
Compounds without any hit were thinned out: in the full panel of roughly 79,000, 15% have a hit. Unmarked numbers belong to inactive results. Calls of active or inactive are those of the source. Rule as the data show it: active = growth inhibition above about 70%; inactive = the rest.

Legend:
[1] = NCI Yeast Anticancer Drug Screen. Data for the rad50 strain (AID 155);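 also: 0% = growth of vehicle-only cultures of the same strain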; settings: S. cerevisiae rad50 strain growth inhibition, active compounds read high
Procedure, shortened: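 A DNA repair-deficient yeast mutant serves as the test organism; compound-induced growth inhibition is calculated against vehicle-treated cells.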

[2] = NCI Yeast Anticancer Drug Screen. Data for the mec2-1 strain (AID 157); settings: S. cerevisiae mec2-1 strain, active compounds read high
Procedure, shortened: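 Test agents were screened against the mec2-1 yeast strain, with defined DNA repair or cell cycle alteration. Growth was scored as inhibition against vehicle-only controls.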

[3] = NCI Yeast Anticancer Drug Screen. Data for the sgs1 mgt1 strain (AID 161);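 also: 0% = growth of cultures given vehicle only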; settings: S. cerevisiae sgs1 mgt1 strain, active compounds read high
Procedure, shortened: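 Read-out: growth inhibition vs vehicle controls. Cells: mutant yeast strain deficient in DNA damage repair.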

[4] = NCI Yeast Anticancer Drug Screen. Data for the cln2 rad14 strain (AID 165);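 also: 0% = growth equal to vehicle treated cultures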; settings: S. cerevisiae cln2 rad14 strain, active compounds read high
Procedure, shortened: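 Growth of compound-exposed yeast (cln2 rad14 genotype) measured and expressed as inhibition relative to vehicle.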

[5] = NCI Yeast Anticancer Drug Screen. Data for the bub3 strain (AID 167); settings: S. cerevisiae bub3 mutant strain, active compounds read high
Procedure, shortened: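 Inhibition values come from growth of compound-treated mutant yeast normalised to vehicle-treated controls.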

[6] = NCI Yeast Anticancer Drug Screen. Data for the mlh1 rad18 strain (AID 175); settings: S. cerevisiae mlh1 rad18 strain growth inhibition, active compounds read high
Procedure, shortened: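 In this whole-cell yeast screen, a strain with altered DNA damage repair is challenged with compound, and its growth is measured against matched vehicle-treated controls.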

[7] = at 5.0 µM (retest, dose inferred, filed as 0.5)
[8] = at 50.0 µM (retest, dose inferred, filed as 5.0)

Compound | growth inhibition [1, 7] | growth inhibition [1, 8] | growth inhibition ([1]; at 50.0 µM) | growth inhibition [2, 7] | growth inhibition [2, 8] | growth inhibition ([2]; at 50.0 µM) | growth inhibition [3, 7] | growth inhibition [3, 8] | growth inhibition ([3]; at 50.0 µM) | growth inhibition [4, 7] | growth inhibition [4, 8] | growth inhibition ([4]; at 50.0 µM) | growth inhibition [5, 7] | growth inhibition [5, 8] | growth inhibition ([5]; at 50.0 µM) | growth inhibition [6, 7] | growth inhibition [6, 8] | growth inhibition ([6]; at 50.0 µM)
O=CNc1ccc2c(c1)Cc1cc(NC=O)ccc1-2 | -4% | 81% (active) | 91% (active) | -3% | 25% | 34.5% | 18% | 82% (active) | 91.4% (active) | -34% | 10% | -6.85% | 2% | -9% | 7.8% | 14% | 79% (active) | 74.2% (active)
COC(=O)[C@@H]1c2cc3c(c(O)c2[C@@H](OC2OC(C)C(OC)C(C)(OC)C2OC)C[C@]1(C)O)C(=O)c1c(O)cc2c(c1C3=O)O[C@H]1O[C@]2(C)[C@H](O)[C@@H](N(C)C)[C@@H]1O (some centres not stated) | 61% | 98% (active) | 90.8% (active) | 45% | 99% (active) | 93% (active) | 35% | 99% (active) | 92.3% (active) | 33% | 98% (active) | 90.6% (active) | 60% | 99% (active) | 91.2% (active) | 79% (active) | 98% (active) | 89.8% (active)
Cc1ccccc1[P+](C)(c1ccccc1C)c1ccccc1C | 56% | 85% (active) | 81% (active) | 18% | 78% (active) | 69.7% | 31% | 89% (active) | 82.2% (active) | 2% | 48% | 29.1% | 27% | 85% (active) | 82.8% (active) | 34% | 84% (active) | 71.8% (active)
O=C1CCCc2cc3c(nc21)C(=O)CCC3 | -8% | -3% | 14.7% | -11% | 0% | 12.6% | 3% | 0% | 13.1% | -7% | 2% | 47.7% | -6% | 1% | 0.6% | 10% | -9% | 2.5%
CCCCOP(=O)(OCCCC)C(NS(=O)(=O)c1ccccc1)(C(=O)OCC)C(F)(F)F (configuration not stated) | 11% | 42% | 99% (active) | 7% | 28% | 99.1% (active) | 3% | 48% | 99% (active) | 16% | 63% | 99.2% (active) | 9% | 47% | 99.2% (active) | 26% | 79% (active) | 99% (active)
CC(C(O)c1ccccc1)C(O)(C(F)(F)F)C(F)(F)F (configuration not stated) | 8% | 13% | 8.95% | 6% | -3% | -7.6% | 3% | 10% | -15.9% | 1% | -4% | 15.5% | -2% | -7% | -19.6% | 18% | 6% | 17.4%
S=C(N/N=C/c1ccccn1)Nc1ccccn1 | -1% | 99% (active) | 90.8% (active) | -2% | 99% (active) | 92.9% (active) | 3% | 99% (active) | 91.5% (active) | -15% | 98% (active) | 88.5% (active) | -2% | 98% (active) | 90.9% (active) | -3% | 96% (active) | 90.1% (active)
COc1ccc(OC)c(N=Nc2c(C)[nH]n(C(N)=S)c2=O)c1 | -6% | 47% | 79.3% (active) | -3% | 34% | 19% | 7% | 34% | 80.7% (active) | -2% | 27% | 10.6% | -14% | 26% | 42.1% | 11% | 25% | 66.7%
Oc1ccccc1C(c1ccccc1O)C(Cl)(Cl)Cl | 94% (active) | 96% (active) | 95.7% (active) | 96% (active) | 97% (active) | 98.5% (active) | 94% (active) | 96% (active) | 97.3% (active) | 97% (active) | 96% (active) | 95% (active) | 84% (active) | 96% (active) | 98.2% (active) | 91% (active) | 96% (active) | 98% (active)
CC(C)c1ccc(/C=C2\CSCC3=C2NC(=S)NC3c2ccc(C(C)C)cc2)cc1 (configuration not stated) | -6% | 83% (active) | 98.3% (active) | -17% | 92% (active) | 98.7% (active) | -13% | 87% (active) | 98.9% (active) | -3% | 83% (active) | 98.6% (active) | -13% | 95% (active) | 98.7% (active) | -4% | 94% (active) | 98.4% (active)
CC1CC(C)CC(NC2=NCCO2)C1 (configuration not stated) | 13% | -5% | -4.1% | 6% | -5% | 22.2% | 12% | 13% | 21.6% | 11% | 7% | 27.6% | 27% | 15% | 7.8% | 8% | -12% | 21.1%
COc1ccc(C(c2cc3c(cc2O)OCO3)N2CCOCC2)cc1OC (configuration not stated) | -2% | 39% | 77.5% (active) | -5% | 59% | 86.5% (active) | -2% | 43% | 96.5% (active) | 0% | 12% | 67.5% | -5% | 41% | 98% (active) | -2% | 35% | 70.7% (active)
COc1ccc(C(C#N)=C2C=CC(=NOC(=O)Nc3ccccc3)C=C2)cc1 | 41% | 82% (active) | 88.4% (active) | 28% | 92% (active) | 93.1% (active) | 68% | 96% (active) | 94.8% (active) | 4% | 91% (active) | -1.4% | 12% | 37% | 69.1% | 33% | 91% (active) | 96.3% (active)
CCc1c(Nc2ccccc2C)[nH]c(N)nc1=S | -2% | -32% | -6.6% | -2% | -7% | 5.35% | -1% | -7% | 12.4% | -7% | -15% | -7% | -4% | 8% | 77.2% (active) | -1% | -7% | -12.4%
CC(=O)OC1(C)C(=C(Cl)Cl)C2c3ccccc3C1c1ccccc12 (configuration not stated) | 0% | 91% (active) | 92.7% (active) | 19% | 88% (active) | 82.2% (active) | 2% | 92% (active) | 94.3% (active) | 7% | 89% (active) | 64.4% | -4% | 93% (active) | 93.2% (active) | 10% | 91% (active) | 93.8% (active)
COc1cc2oc(-c3ccc(O)cc3O)c(CC=C(C)C)c(=O)c2c(O)c1/C=C/C(C)C | 17% | 97% (active) | 89.5% (active) | 8% | 98% (active) | 90.7% (active) | 10% | 97% (active) | 91% (active) | 24% | 98% (active) | 88.8% (active) | 11% | 97% (active) | 88.8% (active) | 9% | 97% (active) | 90.3% (active)
CCCCCCCNCCCCCC | 64% | 92% (active) | 67.7% | 20% | 69% | 63.8% | 73% (active) | 93% (active) | 84.7% (active) | 28% | 86% (active) | 68.3% | 75% (active) | 97% (active) | 67.1% | 78% (active) | 94% (active) | 48.6%
ClC1=C(Cl)C2c3ccccc3C1c1ccccc12 | -4% | 97% (active) | 93.6% (active) | 6% | 97% (active) | 76.2% (active) | 0% | 97% (active) | 95.7% (active) | -4% | 97% (active) | 65.2% | -9% | 98% (active) | 47.9% | -5% | 97% (active) | 95.7% (active)
O=C1/C(=C/c2ccccc2)CCCc2ccccc21 | -2% | 28% | 59.8% | 7% | 62% | 49.5% | 14% | 79% (active) | 86% (active) | -10% | 14% | 19.7% | 10% | 75% (active) | 74.8% (active) | 10% | 73% (active) | 75% (active)
